Source: PubChem BioAssay (Tox21)
Unmarked numbers belong to inactive results. Results filed as inconclusive are left out. A call without a number means that no potency is given here. Activity calls are given as the source filed them. Unless noted, calls come from the whole dose curve.

Experiments:
[1] = Nuclear factor erythroid 2-related factor 2/antioxidant responsive element (Nrf2/ARE) small molecule agonists: qHTS cell viability counter screen in human keratinocytes (AID 1919968; active = well fitted curve in the direction sought with a large enough effect in the repeat runs; an effect the other way counts as inactive or inconclusive; note: nearly all actives have a fitted effect of over 55% in size)
How it was run: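 HaCaT ARE reporter line, 1,500 cells/well; 5 h settle, 37 C/5% CO2; cpd in DMSO pinned; 23 h exposure; CellTiter-Fluor, 1 h; fluorescence.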

[2] = Nuclear factor erythroid 2-related factor 2/antioxidant responsive element (Nrf2/ARE) small molecule agonists: luciferase reporter gene qHTS assay in human keratinocytes (AID 1919969); note: nearly all actives have a fitted effect of over 35% in size
[3] = target: Gonadotropin-releasing hormone receptor (Homo sapiens) (UniProt P30968); assay: Human gonadotropin-releasing hormone receptor (GnRHR) small molecule agonists, calcium flux assay in GnRHR-HEK293 cells (AID 1920063); note: nearly all actives have a fitted effect of over 35% in size
How it was run: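 GnRHR-HEK293, 1500 cells/well, 18 h 37 C/5% CO2; Ca dye 1 h 37 C; cpd pinned (DMSO), agonist mode; kinetic FL 480/540, 3 min, 1 s reads; 15 conc, n=3.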

[4] = target: KiSS-1 receptor (Homo sapiens) (UniProt Q969F8); assay: Human kisspeptin (KISS1R) small molecule agonists, calcium flux assay in KISS1R-HEK293 cells (AID 1920064; active = well fitted curve in the direction sought with a large enough effect in the repeat runs; an effect the other way counts as inactive or inconclusive)
How it was run: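 Stable human KISS1R HEK293 line; 18 h plating, 37 C/5% CO2; calcium dye 1 h 37 C; compound pin transfer; kinetic fluorescence Ex/Em 480/540, 3 min.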

[5] = G protein-coupled receptor (GPCR) small molecule agonists, calcium flux assay: HEK293 wild type cell line counter screen (AID 1920065)
How it was run: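 Kinetic fluorescence at Ex/Em 480/540, recorded every second over 3 min, served as the read-out after compound addition. Each compound was tested at 15 concentrations in triplicate on cells pre-loaded with calcium dye for 1 h.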

[6] = p53 small molecule agonists, cell-based qHTS assay with human liver microsomes (AID 1963577)
How it was run: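 Fluorescence of the beta-lactamase reporter in p53RE-bla cells, detected with LiveBLAzer substrate (2 h, room temperature, dark), served as the read-out after 16 h compound exposure at 37 C with human liver microsomes and NADPH, each 0.5 mg/mL final.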

[7] = p53 small molecule agonists, cell-based qHTS assay with rat liver microsomes (AID 1963578)
How it was run: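 Cells carrying a p53 response element–beta-lactamase reporter were plated and rested 5 h, then dosed with compound in DMSO plus rat liver microsomes and NADPH, each at 0.5 mg/mL final. After 16 h at 37 C, LiveBLAzer substrate was added for 2 h.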

[8] = p53 small molecule agonists, cell-based qHTS assay with rat liver microsomes: qHTS cell viability counter screen (AID 1963580); note: nearly all actives have a fitted effect of over 45% in size
How it was run: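 p53RE-bla HCT-116 cells were exposed 16 h at 37 C to compounds with rat liver microsomes (0.5 mg/mL) and NADPH (0.5 mg/mL). Viability was measured in the same wells as ATP content by CellTiter-Glo luminescence.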

[9] = p53 small molecule agonists, cell-based qHTS assay (AID 1963582; active = well fitted activation curve with a large enough effect in the signal ratio in the repeat runs, not every such curve was filed as active; the % refers to the signal ratio)
How it was run: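 Reporter line: p53RE-bla. Pre-incubation 5 h, 37 C, 5% CO2; compound (DMSO, pin tool) 16 h, 37 C; B/G FRET substrate 2 h RT; fluorescence intensity read.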

[10] = target: 5-hydroxytryptamine receptor 2A (Homo sapiens) (UniProt P28223); assay: 5-hydroxytryptamine receptor 2A (HTR2A) small molecule antagonists, cell-based qHTS assay (AID 1963586); note: nearly all actives have a fitted effect of over 45% in size
How it was run: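 Antagonist-mode intracellular calcium assay: DOI (4 nM) added after 5 min compound pre-incubation at room temperature to dye-loaded HTR2A-CHO cells. Fluorescence followed for 3 min, sampled every second.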

[11] = target: 5-hydroxytryptamine receptor 2A (Homo sapiens) (UniProt P28223); assay: 5-hydroxytryptamine receptor 2A (HTR2A) small molecule agonists, cell-based qHTS assay (AID 1963587); note: nearly all actives have a fitted effect of over 30% in size
How it was run: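 CHO cells stably expressing human HTR2A, plated 18 h, loaded with calcium dye 1 h at 37 C. Agonist mode: compounds added and intracellular calcium fluorescence recorded kinetically for 2 min at 1 sec intervals.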

[12] = target: Muscarinic acetylcholine receptor M1 (Homo sapiens) (UniProt P11229); assay: Cholinergic receptor muscarinic 1 (CHRM1) small molecule antagonists, cell-based qHTS assay (AID 1963588); note: nearly all actives have a fitted effect of over 40% in size
How it was run: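 CHRM1-CHO calcium-flux assay, antagonist mode. Cells were seeded 18 h, dye-loaded 1 h at 37 C and given compound for 5 min at RT, then acetylcholine was added at 50nM. FDSS fluorescence was read 3 min; 15 concentrations, three runs.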

[13] = target: Muscarinic acetylcholine receptor M1 (Homo sapiens) (UniProt P11229); assay: Cholinergic receptor muscarinic 1 (CHRM1) small molecule agonists, cell-based qHTS assay (AID 1963589); note: nearly all actives have a fitted effect of over 35% in size
How it was run: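 Human M1 in stable CHO line; 18 h plating, 1 h dye load 37 C; cpd added (agonist mode); Ca2+ fluorescence kinetic read, 1 s intervals; 15 conc, 3 runs.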

[14] = cAMP Responsive Elements (CRE) small molecule agonists, cell-based qHTS assay (AID 1963590)
How it was run: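 HEK 293T CRE-bla, 2,000 cells/well, 18 h preincubation 37 C/5% CO2; cpds (DMSO) pinned, 3 h; LiveBLAzer B/G FRET substrate, 2 h RT.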

[15] = cAMP Responsive Elements (CRE) small molecule antagonists, cell-based qHTS assay (AID 1963591; active = well fitted inhibition curve with a large enough effect in the signal ratio in the repeat runs, not every such curve was filed as active; the % refers to the signal ratio)
How it was run: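 Beta-lactamase reporter read by FRET substrate (LiveBLAzer B/G) after 2 h at room temperature. CRE-bla HEK293T cells had received compound plus 0.25 uM (final) NKH477 for 3 h at 37 °C.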

[16] = target: Beta-2 adrenergic receptor (Homo sapiens) (UniProt P07550); assay: Adrenergic beta2 receptor (ADRB2) small molecule antagonists, cell-based qHTS assay (AID 1963592); note: series mostly up to about 92 µM; nearly all actives have a fitted effect of over 50% in size
How it was run: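 Cells (CHO, stable ADRB2 overexpression) incubated 18-20hr at 37C; compounds added from DMSO; agonist mix (1nM isoproterenol, 100uM IBMX, 25uM Ro-20-1724) added; 0.5hr RT; d2-cAMP and anti-cAMP-cryptate added; 1hr RT; 665/615 nm read.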

[17] = target: D(2) dopamine receptor (Homo sapiens) (UniProt P14416); assay: Dopamine D2 receptor (DRD2) small molecule agonists, cell-based qHTS assay (AID 1963594); note: nearly all actives have a fitted effect of over 35% in size; note: potency is the fitted concentration of half-maximal effect
How it was run: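 HEK293 cells stably expressing human DRD2, pre-treated with PDE inhibitor Ro20-1724 (0.1 mM final) and compound 10 min at room temperature, then stimulated with NKH477 (200nM […]) for 30 min. cAMP read by HTRF (665/620 nm).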

[18] = target: D(2) dopamine receptor (Homo sapiens) (UniProt P14416); assay: Dopamine D2 receptor (DRD2) small molecule antagonists, cell-based qHTS assay (AID 1963595; active = well fitted inhibition curve with a large enough effect in the signal ratio in the repeat runs, with a control signal flat; the % refers to the signal ratio)
How it was run: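 HEK293 cells stably expressing DRD2 were preincubated with 0.1 mM Ro20-1724, then with compound for 10 min at room temperature. Cells were stimulated with 200 nM NKH477 plus 12 nM quinpirole for 30 min, and cAMP was read by HTRF.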

[19] = p53 small molecule agonists, cell-based qHTS assay: qHTS cell viability counter screen (AID 1963581); note: nearly all actives have a fitted effect of over 45% in size
How it was run: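 HCT-116 p53RE-bla cells, 4,000/well, plated 5 h before compound pin transfer; 16 h at 37 C; bla substrate 2 h RT; then CellTiter-Glo, 30 min RT, luminescence.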

Sequence of D(2) dopamine receptor (Homo sapiens) (P14416 whole entry, looked up): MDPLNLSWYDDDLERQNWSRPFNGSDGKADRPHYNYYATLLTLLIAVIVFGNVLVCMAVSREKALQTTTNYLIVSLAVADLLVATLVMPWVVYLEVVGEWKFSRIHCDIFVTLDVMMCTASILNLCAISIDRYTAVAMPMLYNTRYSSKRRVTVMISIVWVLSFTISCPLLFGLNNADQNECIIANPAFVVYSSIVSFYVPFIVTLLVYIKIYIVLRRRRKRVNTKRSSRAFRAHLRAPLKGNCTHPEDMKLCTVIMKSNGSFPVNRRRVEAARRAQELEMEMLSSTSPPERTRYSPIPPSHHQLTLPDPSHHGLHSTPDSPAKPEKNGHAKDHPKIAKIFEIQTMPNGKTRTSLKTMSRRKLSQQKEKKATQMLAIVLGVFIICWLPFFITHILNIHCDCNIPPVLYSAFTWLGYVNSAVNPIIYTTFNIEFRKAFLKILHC
Sequence of Beta-2 adrenergic receptor (Homo sapiens) (P07550 whole entry, looked up): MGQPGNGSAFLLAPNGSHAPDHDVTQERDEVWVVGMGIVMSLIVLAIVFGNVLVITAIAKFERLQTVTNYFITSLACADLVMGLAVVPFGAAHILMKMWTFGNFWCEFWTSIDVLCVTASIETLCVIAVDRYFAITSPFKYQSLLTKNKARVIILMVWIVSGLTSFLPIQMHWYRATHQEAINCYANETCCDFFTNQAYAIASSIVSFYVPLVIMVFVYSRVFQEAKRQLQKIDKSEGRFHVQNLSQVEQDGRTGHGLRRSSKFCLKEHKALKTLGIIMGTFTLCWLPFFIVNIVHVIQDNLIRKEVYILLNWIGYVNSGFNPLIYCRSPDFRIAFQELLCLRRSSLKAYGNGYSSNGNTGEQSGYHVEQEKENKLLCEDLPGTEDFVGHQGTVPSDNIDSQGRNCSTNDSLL
Sequence of KiSS-1 receptor (Homo sapiens) (Q969F8 whole entry, looked up): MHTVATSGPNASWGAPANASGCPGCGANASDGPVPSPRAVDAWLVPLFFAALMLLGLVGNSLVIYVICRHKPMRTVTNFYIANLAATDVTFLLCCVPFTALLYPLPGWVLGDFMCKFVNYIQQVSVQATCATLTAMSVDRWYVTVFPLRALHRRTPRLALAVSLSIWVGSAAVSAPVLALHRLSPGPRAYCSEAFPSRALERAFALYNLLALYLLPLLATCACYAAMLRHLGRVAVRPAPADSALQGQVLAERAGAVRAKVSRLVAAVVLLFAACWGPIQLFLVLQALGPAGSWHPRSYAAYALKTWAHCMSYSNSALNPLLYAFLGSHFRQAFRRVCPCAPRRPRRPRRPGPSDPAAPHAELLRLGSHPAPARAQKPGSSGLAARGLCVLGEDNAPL
Sequence of Muscarinic acetylcholine receptor M1 (Homo sapiens) (P11229 whole entry, looked up): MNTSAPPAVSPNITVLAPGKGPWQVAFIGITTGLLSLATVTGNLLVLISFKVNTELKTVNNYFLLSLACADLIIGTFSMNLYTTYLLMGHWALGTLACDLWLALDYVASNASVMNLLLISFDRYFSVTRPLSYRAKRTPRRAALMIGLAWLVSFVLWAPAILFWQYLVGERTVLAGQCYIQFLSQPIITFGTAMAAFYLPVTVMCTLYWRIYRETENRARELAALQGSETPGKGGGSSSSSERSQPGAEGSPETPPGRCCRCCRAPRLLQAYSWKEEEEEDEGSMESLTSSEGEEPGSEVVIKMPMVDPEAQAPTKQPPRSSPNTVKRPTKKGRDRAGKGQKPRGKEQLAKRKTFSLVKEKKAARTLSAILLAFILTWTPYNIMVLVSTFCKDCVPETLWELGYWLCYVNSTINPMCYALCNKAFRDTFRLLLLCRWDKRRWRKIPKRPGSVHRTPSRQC
Sequence of 5-hydroxytryptamine receptor 2A (Homo sapiens) (P28223 whole entry, looked up): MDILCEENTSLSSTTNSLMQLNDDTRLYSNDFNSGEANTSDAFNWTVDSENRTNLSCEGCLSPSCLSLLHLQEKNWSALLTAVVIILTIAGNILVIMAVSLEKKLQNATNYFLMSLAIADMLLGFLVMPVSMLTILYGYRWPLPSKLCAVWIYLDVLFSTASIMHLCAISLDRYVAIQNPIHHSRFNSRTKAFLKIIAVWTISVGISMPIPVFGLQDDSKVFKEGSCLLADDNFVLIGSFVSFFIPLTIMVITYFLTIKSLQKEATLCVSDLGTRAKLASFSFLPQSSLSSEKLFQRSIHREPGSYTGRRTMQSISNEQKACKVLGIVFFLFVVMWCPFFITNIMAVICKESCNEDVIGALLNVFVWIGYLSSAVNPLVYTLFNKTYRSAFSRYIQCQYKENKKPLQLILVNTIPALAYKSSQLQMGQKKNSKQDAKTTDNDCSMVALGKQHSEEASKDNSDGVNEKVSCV
Sequence of Gonadotropin-releasing hormone receptor (Homo sapiens) (P30968 whole entry, looked up): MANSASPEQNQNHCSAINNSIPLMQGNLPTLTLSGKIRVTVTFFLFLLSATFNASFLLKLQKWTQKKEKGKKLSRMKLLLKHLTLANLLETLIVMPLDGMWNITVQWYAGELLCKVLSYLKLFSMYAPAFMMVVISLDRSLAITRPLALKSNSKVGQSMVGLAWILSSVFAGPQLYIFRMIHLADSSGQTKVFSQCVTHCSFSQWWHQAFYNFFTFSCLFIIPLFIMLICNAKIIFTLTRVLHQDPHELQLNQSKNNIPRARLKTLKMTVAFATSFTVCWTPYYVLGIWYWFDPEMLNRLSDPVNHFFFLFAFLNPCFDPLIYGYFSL

| SMILES | Potency [1] | Potency [2] | Potency [3] | Potency [4] | Potency [5] | Potency [6] | Potency [7] | Potency [8] | Potency [9] | Potency [10] | Potency [11] | Potency [12] | Potency [13] | Potency [14] | Potency [15] | Potency [16] | Potency [17] | Potency [18] | Potency [19] |
| --- | --- | --- | --- | --- | --- | --- | --- | --- | --- | --- | --- | --- | --- | --- | --- | --- | --- | --- | --- |
| O=Cc1cc2ccccc2o1 | inactive | inactive | inactive | inactive | inactive | inactive | inactive | inactive | inactive | inactive | inactive | inactive | inactive | inactive | inactive | inactive | inactive | inactive |  |
| CCN1CCc2nc(N)oc2CC1 | inactive | inactive | inactive | inactive | inactive | inactive | inactive | inactive | inactive | inactive | inactive | inactive | inactive | inactive | inactive | inactive | 26.6 µM (active) | inactive | inactive |
| O=C1NC2NC(=O)NC2N1 (configuration not stated) | inactive | inactive | inactive | inactive | inactive | inactive | inactive | inactive | inactive | inactive | inactive | inactive |  | inactive | inactive | inactive | inactive |  | inactive |
| C=CC(C)(CCC=C(C)C)OC(=O)CC (configuration not stated) | inactive | inactive | inactive | inactive | inactive | inactive | inactive | inactive | inactive | inactive | inactive | inactive | inactive | inactive | inactive |  | inactive | inactive | inactive |
